Inconclusive results are not listed. Unmarked numbers belong to inactive results. The source made the active and inactive calls. Calls come from the whole dose curve; as a rule, active = well fitted activation curve with a large enough effect in the signal ratio in the repeat runs (not every such curve was filed as active); inconclusive = weak or mixed curves; inactive = flat fitted curve, though single readings scatter; the % refers to the signal ratio.
Test: qHTS assay to identify small molecule agonists of the TGF-beta/Smad signaling pathway (AID 1346859)
Settings: SBE-bla HEK293T, TGF-beta/Smad beta-lactamase reporter, 5 h; series mostly up to 76.8 µM
Source text: U.S. Tox21 Program National Center for Advancing Translational Sciences [NCATS] NIH Chemical Genomics Center [NCGC] U.S. Environmental Protection Agency [EPA] National Institutes of Environmental Health Sciences [NIEHS] National Toxicology Program [NTP] U.S. Food and Drug Administration [FDA] Tox21 Assay Overview: Transforming growth factor beta (TGF-beta) superfamily consists of a large number of structurally related dimeric proteins that act as hormones or local mediators in regulating a wide range of biological functions. This superfamily includes TGF-betas themselves, the bone morphogenetic proteins (BMPs) and the activins. These ligands induce oligomerization of serine/threonine receptor kinases and phosphorylate the cytoplasmic signaling molecules of Smad protein family. CellSensor SBE-bla HEK 293T cell line (Life Technologies, Carlsbad, CA), responsive to TGF-beta was used to screen Tox21 10K compound library for identification of agonists/antagonists of the Smad signaling pathway. This cell line contains a beta-lactamase reporter gene under control of the Smad binding element (SBE) stably integrated into HEK 293T cells.
Tox21 Assay Protocol Summary: SBE-bla HEK 293T cells were dispensed at 4,000/well in 6 uL of assay medium into black wall/clear-bottom 1536-well plates using a Multidrop Combi (ThermoFisher Scientific, Waltham, MA) dispenser. After the assay plates were incubated at 37 C and 5% CO2 for an overnight, 23 nL of compounds dissolved in DMSO, positive controls or DMSO only was transferred to the assay plate by a Pintool station (Kalypsys, San Diego, CA). The assay plates were incubated at 37 C and 5% CO2 for 5 hr. One uL of LiveBLAzer B/G FRET substrate (Life Technologies) was added using a Flying Reagent Dispenser (Aurora Discovery, San Diego, CA) and the plates were incubated at room temperature for 2 hr. Fluorescence intensity (405 nm excitation, 460 nm and 530 nm emissions) was measured using an Envision plate reader (PerkinElmer, Shelton, CT).
% is set by controls: 0 for no effect and ±100 for the full control effect.

**Q.** With COc1nc(N)nc2nc[nH]c12 as the compound, how does the outcome read?
**A.** inactive

**Q.** Which outcome does the source give for CC1OCCC1=O (stereo not given) here?
**A.** inactive

**Q.** For OC[C@H]1O[C@@H](O[C@@H]2[C@@H](CO)O[C@](O)(CO)[C@H]2O)[C@H](O)[C@@H](O)[C@H]1O, which outcome is on record?
**A.** inactive

**Q.** Which activation does the source give for CC1(C)CC(OC(=O)CCCCCCCCC(=O)OC2CC(C)(C)NC(C)(C)C2)CC(C)(C)N1 here?
**A.** 0.453% [at 15.8 µM]

**Q.** Which activation does the source give for CCCCCCCCCCCCCCCCCCOCCO here?
**A.** -0.657% [at 15.8 µM]

**Q.** With Nc1nc(-c2ccccc2)c(Br)c(=O)[nH]1 as the compound, how does the outcome read?
**A.** inactive

**Q.** For CCCCOCC(C)O (stereo not given), which outcome is on record?
**A.** inactive

**Q.** Which outcome does the source give for COS(=O)(=O)O here?
**A.** inactive

**Q.** For CCn1cc(C(=O)O)c(=O)c2cnc(N3CCCC3)nc21, which activation is on record?
**A.** -0.108% [at 6.97 µM]

**Q.** With CC1c2ccccc2CN1NC(=O)c1ccc(Cl)c(S(N)(=O)=O)c1 (stereo not given) as the compound, how does the outcome read?
**A.** inactive

**Q.** Which outcome does the source give for CC(O)COC(C)(C)C (stereo not given) here?
**A.** inactive

**Q.** Which outcome does the source give for CC1=C(C(=O)O)N2C(=O)[C@@H](NC(=O)[C@H](N)c3ccccc3)[C@H]2SC1 here?
**A.** inactive

**Q.** With COc1c2occc2c(OC)c2c(=O)cc(C)oc12 as the compound, how does the outcome read?
**A.** inactive

**Q.** For CC(=O)c1cc(C)oc1C, which outcome is on record?
**A.** inactive

**Q.** With CC(C)Nc1ccccc1 as the compound, how does the outcome read?
**A.** inactive

**Q.** Which activation does the source give for N[C@@H](Cc1ccc(O)cc1)C(=O)O here?
**A.** 4.2% [at 6.97 µM]

**Q.** Which outcome does the source give for N#Cc1cscn1 here?
**A.** inactive

**Q.** With CC(C)CO as the compound, how does the outcome read?
**A.** inactive

**Q.** With CN1CCOC(c2ccccc2)c2ccccc2C1 (stereo not given) as the compound, how does the outcome read?
**A.** inactive

**Q.** With CCCSSCCC as the compound, how does the outcome read?
**A.** inactive

**Q.** For CC(C)CCOC(=O)c1ccccc1, which outcome is on record?
**A.** inactive

**Q.** For C/C=C(\C)C(=O)OCCc1ccccc1, which outcome is on record?
**A.** inactive

**Q.** For O=C=NCC1CCCC(CN=C=O)C1 (stereo not given), which outcome is on record?
**A.** inactive

**Q.** Which outcome does the source give for CC1=NN(c2ccc(S(=O)(=O)O)cc2)C(=O)C1 here?
**A.** inactive

**Q.** For CCC[C@@H]1C[C@@H](C(=O)N[C@@H]([C@H]2O[C@H](SC)[C@H](O)[C@@H](O)[C@H]2O)[C@@H](C)O)N(C)C1, which outcome is on record?
**A.** inactive

**Q.** For C=C(C)[C@@H]1CC=C(C)CC1, which outcome is on record?
**A.** inactive

**Q.** For CCN(CC)CCN, which outcome is on record?
**A.** inactive

**Q.** For Cc1c(C(=O)c2c[nH]n(C)c2=O)ccc(S(C)(=O)=O)c1C1=NOCC1, which outcome is on record?
**A.** inactive

**Q.** With CCCCOCCOC(=O)COc1ccc(Cl)cc1Cl as the compound, how does the outcome read?
**A.** inactive

**Q.** With NCCOCCN as the compound, how does the outcome read?
**A.** inactive

**Q.** For CC(C)=CCC/C(C)=C/COC=O, which outcome is on record?
**A.** inactive

**Q.** Which outcome does the source give for C#CCN[C@@H]1CCc2ccccc21 here?
**A.** inactive

**Q.** For Cn1c(=O)c2[nH]c(Br)nc2n(C)c1=O, which outcome is on record?
**A.** inactive

**Q.** With CC1(C)[C@H]2CC[C@](C)(C2)[C@H]1O as the compound, how does the outcome read?
**A.** inactive

**Q.** For COC(C)(OC)OC, which outcome is on record?
**A.** inactive

**Q.** Which outcome does the source give for CN(C)CCCO[C@@H]1[C@H]2OC(C)(C)O[C@H]2O[C@@H]1C(O)CO (stereo not given in full) here?
**A.** inactive

**Q.** With CCCC(=O)OC/C=C(\C)CCC=C(C)C as the compound, how does the outcome read?
**A.** inactive

**Q.** With NCc1ccc(S(N)(=O)=O)cc1 as the compound, how does the outcome read?
**A.** inactive

**Q.** Which outcome does the source give for O=C1CCCCO1 here?
**A.** inactive

**Q.** For COc1cc2c(cc1OC)C(=O)C(CC1CCN(Cc3ccccc3)CC1)C2 (stereo not given), which outcome is on record?
**A.** inactive
